14-3-3 Bad inh = disrupts binding of bovine 14-3-3 zeta to phospho-Bad peptide. P63103. TR-FRET 14-3-3zeta/Dy647-pBad peptide displacement, 1 h. inhibition, % at 21.7 µM. actives 0.71% (n = 220,000). AID 781;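 active = inhibition above about 70%, limit read from the data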
Target sequence (P63103 whole entry, looked up): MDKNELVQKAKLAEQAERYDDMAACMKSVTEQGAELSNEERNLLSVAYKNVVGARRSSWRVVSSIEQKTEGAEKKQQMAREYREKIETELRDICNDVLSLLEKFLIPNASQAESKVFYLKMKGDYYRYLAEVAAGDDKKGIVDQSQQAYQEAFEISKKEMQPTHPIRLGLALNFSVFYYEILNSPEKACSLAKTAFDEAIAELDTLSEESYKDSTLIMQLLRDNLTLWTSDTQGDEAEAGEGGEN
p-CIP stab down = lowers stability of the mouse p/CIP coactivator protein; F442A p/CIP-EGFP cells, EGFP fluorescence, 16 h; AID 1984; decrease of EGFP signal, % at 10 µM; actives 0.01% (n = 290,000);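 active = EGFP signal decrease of at least 30% at 10 µM or well 3 SD below plate mean, unless failing retest; inactive = the rest, including hits failing retest or dose response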
bovine MsrA act = activators of bovine methionine sulfoxide reductase A | purified bovine MsrA, absorbance read-out | activation, % at 10.6 µM | actives 0.3% (n = 360,000); in the data active = activation above about 7.5%
MsrA inh = inhibitors of bovine MsrA | purified bovine MsrA, absorbance read-out | inhibition, % at 15.5 µM | actives 0.75% (n = 360,000) | AID 651718
MsrA inh confirm = bovine MsrA inhibition, confirmed; shares compounds with MsrA inh; purified bovine MsrA, absorbance read-out; inhibition, % at 15.5 µM; actives 41% (n = 2,300);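 note: coupled to thioredoxin reductase with NADPH and selenocystamine and DMSO as substrate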
Hits are given with their value; n = inactive; x = not tested or not shown; ! = not confirmed by another sample. Hits are enriched below; roughly 1.4% of the tested compounds scored in any of these assays. Cut-off read from the data, not from the text of the source, unless noted: active = inhibition above about 4.5%; inactive = the rest.

SMILES	14-3-3 Bad inh	p-CIP stab down	bovine MsrA act	MsrA inh	MsrA inh confirm
Cc1cc(C)c(S(=O)(=O)/N=C2\C=C(NS(=O)(=O)c3ccccc3)C(=O)c3ccccc32)c(C)c1	x	n	n	n	x
O=C1CN(C(=O)/C=C/c2cc(Br)ccc2F)CCN1	x	n	n	n	x
CCCOc1ccc2[nH]c(C(=O)N/N=C/c3cc(OC)c(OC)c(OC)c3)cc2c1	x	n	n	n	x
COc1ccccc1C(=O)N(Cc1ccccc1)c1ccc(C)cc1	x	n	n	n	x
COc1ccc2cc(S(=O)(=O)c3ccccc3)c(=O)oc2c1	n	n	n	5.3	n
O=C(CCCN1C(=O)c2cccc3cccc(c23)C1=O)N1CCN(c2ccccc2O)CC1	n	n	n	5.1	n
Cc1ccn2c(C(=O)N/N=C\c3cccs3)c(C)nc2c1	n	n	n	7.4	5.8
O=C1CC(C(=O)Nc2ccc(Br)cc2)S/C(=N\N=C\c2ccco2)N1 (stereo not drawn)	n	n	n	n	x
COC(=O)[C@]12C[C@H](CC(=O)NCc3ccc(OC)c(OC)c3)C(=O)N(CCc3ccc(OC)c(OC)c3)C1=C[C@H](C(C)(C)C)O[C@@H]2C	x	x	x	n	x
CCc1c(-c2cccc(Cl)c2)ncn1Cc1cccc(-c2ccccc2)c1	x	x	x	n	x
CCN1CCc2c(C#N)c(N3CCCCC3)nc(N3CCOCC3)c2C1	n	n	n	4.8	n
O=C(OCC(=O)N1CCCCCC1)c1ccc(F)cc1F	x	x	n	n	x
Cc1cc2nc(-c3ccc[nH]c3=O)n(Cc3ccc(F)cc3)c2cc1C	x	n	n	n	x
Cc1ccc(/C=C(\C#N)C(=O)NCC2CCCO2)o1 (stereo not drawn)	n	n	n	5.2	4.6
CC(=O)c1ccc(NC(=O)/C(=C\c2ccco2)NC(=O)c2ccco2)cc1	x	n	n	5.7	5.4
O=C1CCCc2nc(N3CCCCC3)sc21	n	n	n	5.8	5.2
CC1CCCC(C)N1C(=O)COC(=O)c1n[nH]c(=O)c2ccccc12 (stereo not drawn)	x	x	n	n	x
O=C(CCl)N1c2ccccc2Sc2c1ccc1ccccc21	x	x	n	n	x
O=C(O)c1cc(-c2ccccc2)nc2nc(N3CCCCC3)sc12	n	n	x	5.8	n
CN(C)c1ccc(/C=N/NC(=O)CCCO)cc1	n	n	n	5.9	n
CN(CC(=O)Nc1cccc(F)c1)C(=O)CCc1nc2sc3c(c2c(=O)[nH]1)CCCC3	x	x	n	n	x
CCOc1cc(/C=N/N=C2/NC(=O)C(CC(=O)O)S2)ccc1OS(=O)(=O)c1ccc(C)cc1 (stereo not drawn)	n	n	n	5.6	n
COc1ccc2[nH]c(C(=O)N/N=C/c3ccc(OC)c(O)c3)cc2c1	x	n	n	7.5	7.8
COC(=O)CSc1nc(N2CCOCC2)c2c(c1C#N)CCCC2	n	n	n	8.2	6.9
CC(=NCc1cccnc1)C1=C(O)c2ccccc2C1=O	n	n	n	4.9	n
SMILES	14-3-3 Bad inh	p-CIP stab down	bovine MsrA act	MsrA inh	MsrA inh confirm
Cc1nonc1C1CCCN1Cc1cn[nH]c1-c1ccc(-c2ccccc2)cc1 (stereo not drawn)	n	n	n	29	22
NC(=O)C1CCN(C(=O)c2ccc3nc(-c4ccccc4)c(-c4ccccc4)nc3c2)CC1	x	n	n	n	x
O=C1NCCCC1C(=O)N/N=C/c1cc([N+](=O)[O-])ccc1O (stereo not drawn)	n	n	n	n	x
C=CCN=C1NC(c2cccc(F)c2)C(C(=O)OC)=C(C)N1Cc1ccccc1C(F)(F)F (stereo not drawn)	x	x	x	n	x
CC(=O)c1sc(N2CCOCC2)nc1-c1ccccc1	n	n	n	n	x
N#Cc1c(SCC(=O)O)nc(N2CCOCC2)c2c1CCCC2	n	n	n	n	x
Cc1ccsc1/C=N/Nc1nc(=O)[nH]nc1C	n	n	n	5.3	n
Cc1cc(N/N=C/c2ccc(O)cc2O)nc(-n2nc(C)cc2C)n1	n	n	n	4.8	n
N#C/C(=C(\O)c1ccco1)c1ccccn1	n	n	n	5.1	n
Cc1ccc(/C=C/C(=O)Nc2nnc(C)s2)o1	n	n	n	7.6	5.3
O=c1oc2ccccc2c(NCc2ccc(Cl)cc2)c1[N+](=O)[O-]	n	n	n	n	x
CCCn1c(SC/C(O)=C(\C#N)c2nc3ccccc3[nH]2)n[nH]c1=O	n	n	n	4.7	n
Nc1c(C(=O)N/N=C/c2cccnc2)oc2nc(-c3ccco3)cc(-c3ccco3)c12	n	n	n	n	x
CC1CCCC(NC(=O)COC(=O)/C=C/c2ccc(F)cc2)C1C (stereo not drawn)	x	x	n	n	x
CCCNC(=O)C1(C)CCCN(C(=O)c2ccc(F)c(Cl)c2)C1 (stereo not drawn)	x	x	n	n	x
CN(C)CCCN1C(=O)C(=O)/C(=C(/O)c2ccncc2)C1c1cccnc1 (stereo not drawn)	n	n	n	6.6	n
FC(F)(F)c1ccc(N/N=C/c2cccnc2)nc1	x	n	n	n	x
O=C1CC2c3cc(-c4cc5ccccc5o4)ccc3CCN2C(=O)CN1Cc1ccccc1 (stereo not drawn)	x	x	x	n	x
CCN(CC)S(=O)(=O)c1ccc(NC(=O)CCN2C(=O)C3CC=CCC3C2=O)cc1 (stereo not drawn)	x	x	n	n	x
COc1ccc(S(=O)(=O)Oc2cccc(/C=N/N=C3/NC(=O)C(CC(=O)O)S3)c2)cc1 (stereo not drawn)	n	n	n	5.2	n
O=C(Nc1ccc2nc(-c3ccc(Br)o3)[nH]c2c1)c1ccco1	n	n	n	6.5	6.6
O=C(NCCc1ccc(F)cc1)c1coc(=O)c(Br)c1	x	n	n	6.0	4.8
Cc1ccc2nc(NC(=O)c3ccc(Br)o3)sc2c1	x	n	n	n	x
CCCCN(C(=O)CSc1ncn[nH]1)c1c(N)n(Cc2ccccc2)c(=O)[nH]c1=O	x	x	n	n	x
CCOc1cc(/C=N/N=C2/NC(=O)C(CC(=O)O)S2)ccc1OCc1ccccc1Cl (stereo not drawn)	n	n	n	6.8	4.8
SMILES	14-3-3 Bad inh	p-CIP stab down	bovine MsrA act	MsrA inh	MsrA inh confirm
CC1(C)CC(N2CCCC2)=CC(=[N+]2CCCCCC2)C1	n	n	n	6.7	4.9
Cc1nn(-c2ccccc2)c(C)c1C(=O)OCC(=O)N(C)c1c(N)n(Cc2ccccc2)c(=O)[nH]c1=O	x	x	n	n	x
COc1ccc2nc(C)cc(SCC(=O)N/N=C/c3ccccc3)c2c1	n	n	n	n	x
CC1(C)OC2OC3C(CNCCO)OC(c4ccccc4)OC3C2O1 (stereo not drawn)	x	x	n	n	x
Cc1ccc2nc(C)c(C(=O)N/N=C/c3cccs3)n2c1	n	n	n	n	x
O=[N+]([O-])c1ccc(N/N=C2\CC3CC=CC23)c([N+](=O)[O-])c1 (stereo not drawn)	n	n	n	5.6	n
N#CC(c1nc2ccccc2nc1N1CCCC1)S(=O)(=O)c1ccccc1 (stereo not drawn)	n	n	n	n	x
COc1cc(CC2COC(=O)C2Cc2ccc(O)c(OC)c2)ccc1O (stereo not drawn)	x	x	x	n	x
O=C(CSc1n[nH]c(=O)[nH]c1=O)N/N=C/c1ccccc1O	n	n	n	n	x
COc1ccc(NC(=O)C2CC(=O)N/C(=N/N=C/c3ccco3)S2)cc1 (stereo not drawn)	n	n	n	5.1	5.1
CN(N=Cc1ccc(N(C)C)cc1)C(=O)c1ccccc1N	x	x	x	5.3	n
O=C(N/N=C/c1cc([N+](=O)[O-])ccc1O)C1CC1	n	n	n	5.4	n
Cc1ccc(CN2CC(C(=O)N(Cc3nnc(-c4ccccc4Cl)o3)C3CC3)CC2=O)cc1 (stereo not drawn)	x	x	n	n	x
